The results in this text go back to PubChem BioAssay AID463173 (ICCB-Longwood Screening Facility, Harvard Medical School, 2010).

Hit rate of the full screen: of about 52,000 compounds, about 4,300 (8.3%) were called active. No stated cut-off is given here; in the data, active means survival mostly below about 52% (no sharp cut-off); inactive means mostly above about 56%. The full list was thinned out, with actives kept by preference.

The experiment deals with DeltatarO mutant. Kind of experiment: S. aureus survival, RN4220 and DeltatarO strains – OD600, teichoic acid synthesis inhibitors, primary screen (AID 463173). The following applies: S. aureus RN4220 wild type/DeltatarO growth, OD600, 18 h, hits give low values, concentration not given here.
`O=C(Nc1ccon1)c1cccn(Cc2cccc([N+](=O)[O-])c2)c1=O`: the survival is 102% (inactive).
`O=c1c2ccccc2nc(/C=C/c2cccc3ccccc23)n1-c1ccc(Cl)cc1`: the survival was 78% (inactive).
Next, `O=C(Cn1cc(C(=O)c2ccccc2)c2ccccc21)Nc1ccc(Br)cc1`: 48% (inactive); `CCN(CC)c1ccc(C=C(C#N)C#N)cc1`: 91% (inactive); `CCN(CC)CCSc1nc2ccccc2c(=O)n1-c1ccc(Cl)cc1`: 148% (inactive).
As for `CCc1ccc(-n2nc(C)c3c2NC(=O)CSC3c2ccc(OC)cc2OC)cc1` (stereo unspecified), the survival is 60% (inactive).
Next, `CCOc1ccccc1CN(CCc1ccc2c(c1)OCO2)Cc1ccc(CC)cc1`: 111% (inactive).
Next, `CC(=O)N(C1=NCCCS1)c1ccc(C)cc1`: 99% (inactive).
Next, `CN1CCN(C(=O)COc2cccc3ccccc23)CC1`: 98% (inactive).
Turning to `O=c1c2ccccc2nc(/C=C\c2cccc(Br)c2)n1-c1ccc(O)cc1`, the survival was 100% (inactive).
For `Nc1c(C(=O)Nc2ccc(Br)cc2F)sc2nc3c(cc12)N1CCC3CC1`, the survival is 132% (inactive).
Next, `O=C(Nc1nc2ccccc2s1)c1cccn(Cc2ccccc2)c1=O`: 83% (inactive); `O=S1(=O)N(Cc2ccccc2)CCCN1Cc1cccc(Cl)c1`: 71% (inactive); `O=c1c2ccccc2nc(/C=C/c2ccccc2O)n1-c1ccc(Br)cc1`: 41% (active).
For the molecule `N#Cc1cc2c(nc1SCC(=O)Nc1ccc(F)c(Cl)c1)C1CCN2CC1`, the survival is -2% (active).
Next, `CCOc1ccc(CN(CCc2ccc3c(c2)OCO3)Cc2cccc(OC)c2)cc1`: 44% (inactive).
Turning to `Cc1ccc(Cl)cc1NC(=O)N(Cc1ccc2c(c1)OCO2)C1CCN(Cc2ccccc2)CC1`, the survival was 55% (inactive).
With `O=C(COc1ccc(Cl)cc1)Nc1ccc(Cl)cc1C(=O)c1ccccc1`, the survival was 83% (inactive).
Next, `O=C(Nc1ccc(Cl)cc1C(=O)c1ccccc1)c1cc(Cl)cc(Cl)c1`: 150% (inactive); `CCc1ccc(OCC(=O)N2CCN(CCc3ccncc3)CC2)cc1`: 98% (inactive); `CCOC(=O)c1ccc(NC(=O)c2sc3nc4c(cc3c2N)N2CCC4CC2)cc1`: 68% (inactive).
Next, `N#Cc1cc2c(nc1SCC(=O)Nc1ccc(Cl)c(C(F)(F)F)c1)C1CCN2CC1`: -1% (active); `CC(C)(C)c1ccc(OCC(=O)Nc2ccc(Cl)cc2C(=O)c2ccccc2)cc1`: 70% (inactive); `COc1ccc(-c2nc(CN3C(=O)CN=C(c4ccccc4)c4ccccc43)c(C)o2)cc1OC`: 97% (inactive).
Next, `COc1cc(C(c2c(O)c3ccccc3oc2=O)c2c(C)n(C)n(-c3ccccc3)c2=O)ccc1O` (stereo unspecified): 53% (inactive); `Cc1ccccc1-n1c(/C=C/c2c(C)[nH]c3ccccc23)nc2ccccc2c1=O`: 18% (active).
Take `O=C(COc1ccccc1Cl)N1CCN(CCc2ccncc2)CC1`: the survival is 95% (inactive).
For `CC(C)(C)c1ccc(C(=O)Nc2ccc(Cl)cc2C(=O)c2ccccc2)cc1`, the survival is 6% (active).
Next, `CCN(CC)C(=O)c1ccc(NC(=O)CCn2nc(-c3ccc(Cl)cc3)c3ccccc3c2=O)cc1`: 47% (active).
On to `Cc1ccc(-n2c(/C=C\c3ccc(F)cc3)nc3ccccc3c2=O)cc1Cl`, for which the survival was 90% (inactive).
Take `COc1ccc(C2(CN)CCOCC2)cc1`: the survival is 88% (inactive).
Next, `CC(C)c1ccc(OCC(=O)N2CCN(CCc3ccccn3)CC2)cc1`: 66% (inactive).
Next, `O=c1c2ccccc2nc(/C=C/c2ccccc2)n1-c1ccccc1F`: 69% (inactive).
Next, `Cc1ccc2c(c1)C(Cc1nc3ccccc3c(=O)n1-c1ccc(Br)cc1)C(=O)N2` (stereo unspecified): 73% (inactive).
On to `Cc1ccccc1-n1c(/C=C/c2ccccc2F)nc2ccccc2c1=O`, for which the survival was 5% (active).
Next, `Cc1ccnc(NS(=O)(=O)c2ccc(N=Cc3c(O)n(C)c(=O)n(C)c3=O)cc2)n1`: 93% (inactive); `CCCCn1c(=O)c(C(=O)NC)c(O)c2ccccc21`: 99% (inactive).
With `O=c1cccc2n1CC1CC2CN(c2ncnc3c2cnn3-c2ccc(Cl)cc2)C1` (stereo unspecified), the survival is 52% (inactive).
Next, `N#CC(C#N)=Cc1ccc(Sc2ccccc2)o1`: 72% (inactive); `c1cc(CN2CCNCC2)ccn1`: 105% (inactive); `Cc1ccc(NC(=O)CN2C(=O)CN=C(c3ccccc3)c3ccccc32)cc1Cl`: 122% (inactive).
Next, `Cc1ccc(NC(=O)N(Cc2ccc3c(c2)OCO3)C2CCN(Cc3ccccc3)CC2)cc1Cl`: 128% (inactive).
Next, `CSc1ncc(C(=O)Nc2ccc(Cl)cc2C(=O)c2ccccc2)c(C)n1`: 98% (inactive); `CN1C(=O)C(Cc2cccs2)C(=O)N(C)C1=O`: 80% (inactive); `COc1ccc(OC)c(NC(=O)Cn2cc(C(=O)c3ccccc3)c3ccccc32)c1`: 59% (inactive).
As to `N#Cc1cc(F)c(N2CCNCC2)cc1Cl`, the survival was 74% (inactive).
Turning to `CSc1ccc(CN2CCN(C(=O)COc3cccc(C)c3)CC2)cc1`, the survival is 84% (inactive).
Next, `Cc1ccc(OCC(=O)N2CCN(CCc3ccncc3)CC2)cc1`: 86% (inactive); `Cc1cc(N)n(C2CCN(C)CC2)n1`: 94% (inactive); `O=C(Nc1ccc(F)c([N+](=O)[O-])c1)c1cccn(Cc2ccccc2)c1=O`: 115% (inactive).
Next, `Cc1oc(-c2ccc(Cl)cc2)nc1CN1C(=O)CN=C(c2ccccc2)c2ccccc21`: 49% (inactive); `COc1ccccc1CN1CCN(C(=O)COc2cccc(C)c2)CC1`: 162% (inactive); `Cc1cccc(-c2nc(CN3C(=O)CN=C(c4ccccc4)c4ccccc43)c(C)o2)c1`: -2% (active).
Next, `CC(=O)NC1CC2CCC(C1)N2` (stereo unspecified): 98% (inactive).
In the case of `CCN1CCN(C(=O)COc2ccc(S(=O)(=O)N(C)Cc3ccccc3)cc2)CC1`, the survival is 87% (inactive).
Next, `CSc1ccc(/C=C/c2nc3ccccc3c(=O)n2-c2cccc(Cl)c2C)cc1`: 80% (inactive); `COc1ccc(NC(=O)CN2C(=O)CN=C(c3ccccc3)c3ccccc32)c(OC)c1`: 99% (inactive).
Next, `O=C(Nc1ccc2c(c1)OCCO2)c1cccn(Cc2cccc(F)c2)c1=O`: 84% (inactive).
With `Cc1n[nH]c(C)c1CCN`, the survival was 80% (inactive).
Next, `CCc1ccccc1NC(=O)c1cccn(Cc2ccccc2F)c1=O`: 47% (active).
Next, `CCc1ccc(-n2nc(C)c3c2NC(=O)CSC3c2ccc(C(=O)OC)cc2)cc1` (stereo unspecified): 64% (inactive).
Next, `O=S1(=O)CC2(N3CCOCC3)CCCCC21` (stereo unspecified): 84% (inactive); `COc1cccc(/C=C/c2nc3ccccc3c(=O)n2-c2ccc(Cl)cc2)c1OC`: 88% (inactive); `CN(C)C(=O)Oc1cccc2cccnc12`: 76% (inactive).
In the case of `O=C(c1ccc2c(c1)N(Cc1ccc(F)cc1Cl)C(=O)c1ccccc1S2)N1CCC2(CC1)OCCO2`, the survival is 101% (inactive).
Next, `Cc1ccc(-n2nc(C)c3c2NC(=O)CSC3c2ccc(O)cc2)cc1Cl` (stereo unspecified): 73% (inactive).
Next, `COC(=O)c1ccccc1NC(=O)c1cccn(Cc2cccc(Cl)c2)c1=O`: 73% (inactive); `O=C(CN1C(=O)CN=C(c2ccccc2)c2ccccc21)Nc1cccc(C(F)(F)F)c1`: 57% (inactive).
Next, `O=S1(=O)N(Cc2ccccc2Cl)CCCN1Cc1ccccc1Cl`: 10% (active); `CCOC(=O)c1ccc(NC(=O)CSc2nc3c(cc2C#N)N2CCC3CC2)cc1`: 76% (inactive); `Cc1cccc(-n2nc(C)c3c2NC(=O)CSC3c2ccccc2Cl)c1` (stereo unspecified): 43% (active).
As to `COc1cccc(-n2c(/C=C/c3cccc(C)c3)nc3ccccc3c2=O)c1`, the survival is 0% (active).
Next, `Cc1cc(-n2c(/C=C/c3cccs3)nc3ccccc3c2=O)ccc1Br`: 104% (inactive); `Cc1ccc(-n2c(/C=C/c3cc(Br)cs3)nc3ccccc3c2=O)cc1C`: 71% (inactive).
Next, `OC1CCNC2CCCCC12` (stereo unspecified): 94% (inactive).
Next, `COc1ccc(OC)c(NC(=O)Cn2cc(C(=O)c3ccccc3F)c3ccccc32)c1`: 70% (active); `CCc1nc2ccccc2c(=O)n1-c1cccc(OC)c1`: 91% (inactive); `O=C1CN=C(c2ccccc2)c2cc(Cl)ccc2N1Cc1ccc(Cl)cc1`: 66% (inactive).
In the case of `CCCC1=Nc2cc(C(=O)NC3CCC(C)CC3)ccc2Sc2ccccc21` (stereo unspecified), the survival is 39% (active).
Next, `COc1ccc(NC(=O)CCc2nc(C3=CCN(Cc4cccc(C)c4)CC3)no2)c(OC)c1`: 91% (inactive); `COc1ccc(Br)cc1CN1CCN(C(=O)Cc2ccccc2)CC1`: 73% (inactive).
Next, `CCCSc1nc2ccccc2c(=O)n1-c1ccccc1OC`: -2% (active); `COc1cc(OC)cc(C(=O)Nc2ccc(Cl)cc2C(=O)c2ccccc2Cl)c1`: 171% (inactive).
Next, `Nc1c(C(=O)Nc2ccc(Cl)c(C(F)(F)F)c2)sc2nc3c(cc12)N1CCC3CC1`: 4% (active).
In the case of `O=C(Nc1ccc(Br)cc1C(=O)c1ccccc1Cl)c1ccc(Br)cc1`, the survival is 144% (inactive).
Next, `Cc1cc(C)cc(-n2c(/C=C/c3cccc(F)c3)nc3ccccc3c2=O)c1`: 83% (inactive).
Next, `O=c1cccc2n1CC1CC2CN(c2nc(Cl)nc(Cl)n2)C1` (stereo unspecified): 80% (inactive); `O=C(CCc1nc(C2=CCN(Cc3cccc(Cl)c3)CC2)no1)Nc1ccccc1F`: 81% (inactive); `N#Cc1cccc(NC(=O)CSc2nc3c(cc2C#N)N2CCC3CC2)c1`: 88% (inactive).
Next, `COc1ccc(C=C2C(=O)NC(=S)NC2=O)cc1`: 96% (inactive).
As for `Cc1ccc(-n2c(/C=C/c3cccc(C(F)(F)F)c3)nc3ccccc3c2=O)cc1`, the survival was 72% (inactive).
Next, `CCOc1ccc(CN(CCc2ccc3c(c2)OCO3)Cc2cc(OC)ccc2O)cc1`: 62% (inactive); `CSc1nc2ccccc2c(=O)n1-c1ccccc1C`: 95% (inactive).
Next, `Cc1cccc(-n2c(/C=C/c3c(C)[nH]c4ccccc34)nc3ccccc3c2=O)c1`: 120% (inactive).
Regarding `CCCC12CN3CC(C)(CN(C1)C3c1c(C)[nH]c(=O)[nH]c1=O)C2=O` (stereo unspecified), the survival was 81% (inactive).
Next, `N#Cc1cc2c(nc1SCC(=O)Nc1ccc(C(F)(F)F)cc1)C1CCN2CC1`: 8% (active); `CCCC12CN3CC(CCC)(CN(C1)C3c1ccccn1)C2=O` (stereo unspecified): 84% (inactive); `Cc1cc(C=C(C#N)C#N)c(C)n1C1CCCC1`: 64% (inactive).
Next, `COc1cccc(-n2c(/C=C/c3ccccc3O)nc3ccccc3c2=O)c1`: 4% (active); `N#CC(C#N)=Cc1sc2ccccc2c1Cl`: 93% (inactive).
Take `N#CSCC(=O)N1c2ccccc2CCc2ccccc21`: the survival was 3% (active).
Next, `CCc1cccc(NC(=O)CN2C(=O)CN=C(c3ccccc3F)c3cc(Cl)ccc32)c1`: 94% (inactive); `O=c1c2ccccc2nc(/C=C/c2ccccc2F)n1-c1cccc(O)c1`: 2% (active).
Next, `O=C(CNC1CCCCC1)N1CCC2(CC1)OCCO2`: 116% (inactive); `Cn1c(=O)n(C)c2cc(CNCCc3ccccc3F)ccc21`: 68% (inactive).
Next, `O=C(COc1ccccc1Cl)N1CCN(CCc2ccccn2)CC1`: 110% (inactive).
